# Hits are enriched below; roughly 7.6% of the tested compounds scored in any of these assays.
# RORgamma inh – qHTS for inhibitors of ROR gamma transcriptional activity; Potency, µM (series often up to 53.6 µM), without a hit: top-dose activity change, negative = inhibition, actives largely listed as inhibitors; 5.4% of 310,000 active; Nuclear receptor ROR-gamma (Mus musculus), P51450; Drosophila S2 Gal4-RORgamma UAS-luciferase reporter, 20 h; AID 2551, 2010; also: potency is read from the fitted curve at half-maximal effect; % is scaled to controls: 0 for no effect and ±100 for the full control effect; nearly all actives have a fitted effect of over 60% in size
# Target sequence (P51450 whole entry, looked up, the tested form may be a part): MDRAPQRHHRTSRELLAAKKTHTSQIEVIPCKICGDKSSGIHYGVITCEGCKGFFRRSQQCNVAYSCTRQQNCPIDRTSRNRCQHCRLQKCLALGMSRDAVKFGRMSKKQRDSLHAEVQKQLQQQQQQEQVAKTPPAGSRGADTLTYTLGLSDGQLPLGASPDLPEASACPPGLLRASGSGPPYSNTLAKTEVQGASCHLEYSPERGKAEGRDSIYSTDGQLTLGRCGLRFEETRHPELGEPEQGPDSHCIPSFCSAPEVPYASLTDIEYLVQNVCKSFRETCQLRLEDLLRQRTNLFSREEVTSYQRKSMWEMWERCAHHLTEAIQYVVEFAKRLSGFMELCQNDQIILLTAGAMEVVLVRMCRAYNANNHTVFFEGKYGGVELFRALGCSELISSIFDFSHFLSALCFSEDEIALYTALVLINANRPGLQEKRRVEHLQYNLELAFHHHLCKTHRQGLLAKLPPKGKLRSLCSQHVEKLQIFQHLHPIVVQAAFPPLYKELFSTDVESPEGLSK
#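 A Gal4/UAS one-hybrid system in insect cells: metallothionein-promoter Gal4–ROR gamma fusion plus Photinus luciferase reporter. Copper sulfate 700 uM final, 20 hr ambient incubation, luminescent detection after 10 min with reagent.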
# Giardia kill – Small Molecules that selectively kill Giardia lamblia: qHTS. Giardia lamblia trophozoite viability. activity change, % at 7.66 µM, hits read low. 0.15% of 340,000 active; in the data active = activity change below about -80%; inconclusive = between about -30% and that limit;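 also: parasites exposed to compound for two days anaerobically before the ATP read; % is scaled to controls: 0 for no effect and ±100 for the full control effect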
#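 Viability, read as ATP luminescence: trophozoites at 100 cells/well, compound added, 48 hrs anaerobic at 37 deg C, then 15-30 min room-temperature development before reading.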
# p53 reactivator – qHTS assay for re-activators of p53 using a Luc reporter; Potency, µM (doses to about 92.2 µM), for inactives: at the highest dose activity change, positive = activation, most hits filed as activators; 0.063% of 320,000 active; H1299 p53-A138V BP100-luciferase reporter, luminescence, 24 h; AID 504706, 2011; also: potency is read from the fitted curve at half-maximal effect; % of control where 0% means no effect; nearly all actives have a fitted effect of over 45% in size
#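 H1299 (p53-null), stable ts p53-A138V + BP100-Luc; 1000 cells/well, Opti-MEM/10% FBS; cpd 4 pt, 1:5; 24 h, 37 deg C, 5% CO2; detection reagent 10 min RT; luminescence.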
# ELG1 DNA repair – qHTS screen for small molecules that inhibit ELG1-dependent DNA repair in human embryonic kidney (HEK293T) cells expressing luciferase-tagged ELG1 | HEK293T ELG1-luciferase reporter, luminescence, 16 h; DNA damage induced by 5-fluorouridine | Potency, µM (series often up to 46.1 µM), without a hit: at the top dose activity change, negative = inhibition, hits mostly inhibitors | 2.3% of 330,000 active | AID 504467, 2011; also: potency is read from the fitted curve at half-maximal effect; % is scaled to controls: 0 for no effect and ±100 for the full control effect; nearly all actives have a fitted effect of over 55% in size
#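 Step one: seed 2,000 cells per well. Step two: pin-transfer compound or DMSO alongside 5-fluorouridine. Step three: incubate 16 hr, 37 °C, 5% CO2. Step four: add ONE-Glo, wait 30 min, read luminescence.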
# Gal4-VP16 FLuc – VP16 counterscreen qHTS for inhibitors of ROR gamma transcriptional activity | Drosophila S2 Gal4-VP16 UAS-luciferase, luminescence, 20 h | Potency, µM (titrated, usually from 53.6 µM), without a hit: top-dose activity, negative = inhibition, most hits filed as inhibitors | 3.5% of 310,000 active;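 also: Gal4-VP16 expression switched on by copper sulfate through the metallothionein promoter; potency is read from the fitted curve at half-maximal effect; % is scaled to controls: 0 for no effect and ±100 for the full control effect; nearly all actives have a fitted effect of over 50% in size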
# BRCA1 expr act – qHTS Assay to Identify Small Molecule Activators of BRCA1 Expression | 1.1% of 380,000 active | MCF7-BRCA1-FFLuc reporter, luminescence, 48 h; response scale: scaled: vehicle 0%, 10 µM genistein 100% | Potency, µM (top dose mostly 46.1 µM), without a hit: top-dose activation, usual class: activators; also: potency is read from the fitted curve at half-maximal effect; nearly all actives have a fitted effect of over 80% in size
#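 Luminescence from a BRCA1-driven firefly luciferase in MCF7 cells was the read-out, taken 15 min after substrate addition following 48 h compound exposure at 37 °C. Data were normalized to a 10 microM genistein control and DMSO vehicle.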
# Active calls of the source: *; ? = inconclusive; / = no result given; [ ] = dose if it differs, or a comment. Unless noted, calls follow the shape of the dose curve; as a rule, active = well fitted curve in the direction sought with a large enough effect; inconclusive = small, poorly fitted or top-dose-only effect, or another doubt; inactive = no such curve, though single readings can be large; an effect the other way counts as inactive or inconclusive.
SMILES,RORgamma inh,Giardia kill,p53 reactivator,ELG1 DNA repair,Gal4-VP16 FLuc,BRCA1 expr act
C=CCc1cccc(/C=N/NC(=O)c2ccc3nc[nH]c3c2)c1O,?,4.5,?,?,?,-39.9%
O=C(Nc1cccc(-c2ccc(N3CCOCC3)nn2)c1)c1ccccc1,/,-13.2,6.8%,0.0%,/,?
CC1CCc2c(sc(NC(=O)C3CCCO3)c2C#N)C1 (stereo not drawn),1.1%,26.5,8.4%,?,9.8%,10µM*
CC1CN(S(=O)(=O)c2ccc(F)cc2)C(C)N1C(=O)N1CCOCC1 (stereo not drawn),-18.1%,-11.0,-0.4%,-1.9%,-10.9%,0.0%
CC1=C(C(=O)OCC2CCCCC2)C(c2cccc(Cl)c2Cl)CC(=O)N1 (stereo not drawn),/,/,/,/,/,2.3%
Cc1nc2ccc(NC(=O)c3ccccc3)cc2s1,14.2%,-13.4,9.2%,?,3.5%,3.55µM*
Cc1ccc(CNC(=O)Cc2ccc(NC3=NC4CS(=O)(=O)CC4S3)cc2)cc1 (stereo not drawn),-17.7%,13.2,11.3%,?,1.1%,-2.0%
COC(=O)c1c(N2C(=O)[C@H]3[C@@H](C2=O)[C@]2(C(=O)Nc4c(C)cccc42)N2CCC[C@@H]32)sc(C)c1C,-4.5%,9.5,-32.5%,16.4µM*,-29.0%,-39.0%
CC1(C)Cc2ccccc2-c2nnc(SCC(=O)N3CCN(c4ccccc4)CC3)n21,6.4%,30.1,-9.4%,14.6µM*,-15.0%,-65.0%
COc1ccc(NC(C)C(=O)N/N=C/c2ccccc2OCc2cccc(Br)c2)cc1 (stereo not drawn),2.7%,0.2,?,-24.5%,13.8%,-2.6%
Cc1onc(-c2c(F)cccc2Cl)c1C(=O)NCc1ccco1,29.4%,-16.6,-26.1%,2.0%,-16.4%,9.1%
O=C(Nc1ncccc1O)c1ccc(OCC2CCCO2)cc1 (stereo not drawn),10µM*,23.1,?,?,?,-41.9%
CCOC(=O)C1(Cc2cccc(OC)c2)CCCN(Cc2nccn2CC)C1 (stereo not drawn),3.55µM*,-2.3,0.6%,-12.7%,?,-4.0%
FC(F)(F)c1ccc(Cl)c(NC(=S)N/N=C/c2ccccc2C(F)(F)F)c1,0.316µM*,0.5,2.2%,-2.6%,0.562µM*,-35.5%
COc1cc(/C=N/NC(=O)c2cncc(Br)c2)cc([N+](=O)[O-])c1O,0.316µM*,-24.0,19.9%,?,?,-53.1%
Cc1cccc(C)c1OCC(=O)Nc1ccccc1C(=O)N1CCOCC1,-3.4%,-11.5,-2.9%,-7.3%,1.0%,-17.2%
COc1ccc(NC(=O)CN(C)C(=O)c2ccc(-c3ccccc3Cl)o2)cc1,/,-28.0,-0.4%,9.8%,/,11.4%
CN(Cc1nccs1)C(=O)c1cc(COc2cccc3cnccc23)on1,-34.1%,-10.6,-11.2%,?,12.6µM*,-7.1%
COc1ccc(Cc2nc(-c3ccccc3)no2)cc1,31.1%,12.9,21.5%,?,3.8%[0.365 µM],11.2µM*
COc1ccccc1C(=O)O/N=C(\N)c1ccccn1,3.16µM*,-3.0,-3.7%,?,?,-44.5%
S=C(NCCCc1ccccc1)NC1CCCCC1,4.47µM*,-0.3,?,?,7.08µM*,?
CCOC(=O)Nc1nnc(-c2ccccc2OC)s1,?,5.8,2.0%,?,-2.4%,-12.5%
O=Cc1ccc(OCc2ccc3c(c2)OCO3)cc1,-1.6%[1.91 µM],21.4,/,?,1.1%,2.82µM*
CC(=C/c1ccccc1)/C=N/n1c(-c2ccco2)n[nH]c1=S,17.3%,-4.2,-5.5%,-9.5%,-1.0%,-2.4%[1.84 µM]
CC(C)(C)c1cccc(Oc2nn[nH]n2)c1,17.0%,5.8,2.5%,7.8%,1.2%,12.4%
SMILES,RORgamma inh,Giardia kill,p53 reactivator,ELG1 DNA repair,Gal4-VP16 FLuc,BRCA1 expr act
Cc1ccc(-c2cc3ccccc3nc2N)cc1,?,-10.3,?,?,?,10µM*
CCN1CCC2(CCN(C(=O)c3cc(COc4cc(C)ccc4C)on3)C2)C1 (stereo not drawn),7.6%,-14.4,2.0%,2.9%,-13.3%,-3.0%
CCC1CN(C(=O)N2CCC(C(=O)NCCc3ccccc3)CC2)c2ccccc2O1 (stereo not drawn),1.5%,-6.2,-2.8%,?,0.1%,-21.8%
O=C(CSc1nc(C(F)(F)F)cc(=O)[nH]1)NCC1CCCO1 (stereo not drawn),/,9.4,0.9%,11.8%,/,-15.3%
O=C(Cn1nnc(-c2ccccc2Cl)n1)Nc1cccc(S(=O)(=O)N2CCCC2)c1,/,7.1,-0.5%,23.1µM*,/,-48.6%
COc1cccc(NC(=O)CN(C)CC(=O)Nc2ccc3c(c2)OCO3)c1,/,-10.6,-7.7%,-6.7%,/,-10.8%
CC(C)CCCNc1nc(N2CCOCC2)nc(N2CCOCC2)n1,3.2%,6.5,-9.4%,10.3µM*,-5.5%,-24.5%
O=C(NCCN1CCOCC1)c1sc2ccccc2c1Cl,-11.5%,2.5,3.0%,?,27.6%,2.7%
Cc1ccc2nc(C)cc(Nc3ccc([N+](=O)[O-])cc3)c2c1,7.08µM*,-5.0,-5.6%,?,5.01µM*,-6.5%
CN(C)S(=O)(=O)c1ccc(NC(=O)CSc2nc3ccccc3n2-c2ccccc2)cc1,41.5%,-0.8,-0.7%,?,-20.2%,-66.8%
S=C(S)OC1CC2CC1C1CCCC21 (stereo not drawn),/,-8.0,/,/,/,9.7%
Cc1ccc(C)c(NC(=S)N2CCN(c3ccccn3)CC2)c1,12.6µM*,-15.0,21.3%,-5.6%,?,24.7%
COc1ccccc1-c1cc(C(=O)N/N=C/c2cccs2)c2ccccc2n1,4.47µM*,-3.1,-4.3%,-13.3%,5.62µM*,1.6%
COc1ccc(-c2cc(C(=O)N/N=C/c3sccc3C)c3ccccc3n2)c(OC)c1,4.47µM*,-27.5,3.5%,?,?,-25.0%
CC(O)CCC(=O)NNC(=S)Nc1ccccc1 (stereo not drawn),-30.4%,0.8,-0.8%,6.4%,-0.5%,3.2%
Nc1nc(N)nc(-c2ccc([N+](=O)[O-])o2)n1,/,?,/,/,/,-26.0%
CCOc1ccccc1NC(=O)N1CCC(c2nc3ccccc3[nH]2)CC1,-1.9%,-4.2,4.9%,-24.1%,-1.2%,6.6%
O=C(NNC(=O)c1cnccn1)c1ccc(Cl)c(Cl)c1,6.31µM*,2.5,?,?,10µM*,-8.6%
COc1ccc(CCNC2=C(Cl)C(=O)N(CCc3ccc(OC)c(OC)c3)C2=O)cc1OC,6.0%,-1.6,-7.7%,13µM*,-4.5%,-23.1%
C=C(C)COc1ccc(-c2[nH]ncc2-c2ccc(Br)cc2)c(O)c1,7.94µM*,3.6,-22.8%,?,10µM*,-78.1%
CCOC(=O)c1sc2nc(C)nc(NCc3ccc(F)cc3)c2c1C,62.7%,-7.3,2.7%,7.3µM*,0.4%,-86.1%
